{"source": "PubChem BioAssay (NCATS)", "note": "Results filed as inconclusive are left out. A call without a number means that no potency is given here. Values without a mark were called inactive. The source made the active and inactive calls. Calls come from the whole dose curve; as a rule, active = well fitted inhibition curve with a large enough effect; inconclusive = small, poorly fitted or top-dose-only effect; inactive = flat fitted curve, though single readings scatter."}
{"molecular_target": "Glutathione peroxidase 1 (Homo sapiens) (UniProt P07203)", "sequence (P07203 whole entry, looked up)": "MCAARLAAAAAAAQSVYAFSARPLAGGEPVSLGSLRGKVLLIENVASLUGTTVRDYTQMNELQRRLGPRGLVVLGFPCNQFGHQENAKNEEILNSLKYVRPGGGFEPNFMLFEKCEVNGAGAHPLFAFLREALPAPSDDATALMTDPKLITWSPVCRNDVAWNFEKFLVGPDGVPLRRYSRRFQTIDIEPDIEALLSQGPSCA", "experiment": "Primary qHTS Assay for Inhibitors of Recombinant Selenoprotein Glutathione Peroxidase 1 (GPX1) (AID 1845191)", "settings": "recombinant GPX1, GR-coupled NADPH fluorescence, 15 min; series mostly up to 48.8 µM; activity, negative = inhibition: at the top concentration", "outline": "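GR-coupled readout: NADPH consumption tracked by fluorescence, ex 340/em 450 nm, at t=0 and after 15 min at RT. Final mix 10 nM GPX1, 1 mM GSH, 0.5 mM CHP, 0.5 mM NADPH, 100 nM GR, 0.01% BSA, following 30 min enzyme–compound preincubation.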"}
{"compound": "O=P1(NCCCl)OCCCN1CCCl", "note": "(stereo not given); note: nearly all actives have a fitted effect of over 65% in size", "Potency": "inactive"}
{"compound": "COc1ccc2c(c1OC)CN1CCc3cc4c(cc3C1C2)OCO4", "note": "(stereo not given)", "outcome": "inactive"}
{"compound": "CN(C)[C@@H]1C(=O)C(C(N)=O)=C(O)[C@@]2(O)C(=O)C3=C(O)c4c(O)cccc4[C@@](C)(O)[C@H]3C[C@@H]12", "Potency": "inactive"}
{"compound": "CN(C)CCN(C)CCc1ccc(Cl)c(Cl)c1", "outcome": "inactive"}
{"molecular_target": "Phospholipid hydroperoxide glutathione peroxidase GPX4 (Homo sapiens) (UniProt P36969)", "sequence (P36969 whole entry, looked up)": "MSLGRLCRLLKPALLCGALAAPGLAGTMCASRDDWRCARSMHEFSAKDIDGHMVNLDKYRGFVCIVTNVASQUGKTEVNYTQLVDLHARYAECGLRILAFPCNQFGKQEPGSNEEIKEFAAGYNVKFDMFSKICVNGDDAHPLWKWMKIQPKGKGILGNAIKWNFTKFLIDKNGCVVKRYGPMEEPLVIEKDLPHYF", "experiment": "Primary qHTS Assay for Inhibitors of Recombinant Selenoprotein Glutathione Peroxidase 4 (GPX4) (AID 1845192); note: potency is the fitted concentration of half-maximal effect", "settings": "recombinant GPX4, GR-coupled NADPH fluorescence, 15 min; series mostly up to 50 µM; activity change, negative = inhibition: at the top concentration", "outline": "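Steps: GPX4 plus compound, 30 min RT; add GR/GSH/NADPH master mix; start with cumene hydroperoxide; read 340/450 nm fluorescence at 0 and 15 min. Finals were 200 nM GPX4, 1 mM GSH, 0.5 mM CHP, 0.5 mM NADPH, 100 nM GR.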"}
{"compound": "Oc1ccc(Cl)cc1Cc1ccccc1", "activity change, negative = inhibition": "-1.94%"}
{"compound": "Cc1sc2c(c1C)C(c1ccc(Cl)cc1)=N[C@@H](CC(=O)OC(C)(C)C)c1nnc(C)n1-2", "activity change, negative = inhibition": "-23.4%"}
{"compound": "OCCOc1ccccc1", "activity change, negative = inhibition": "-2.48% [at 100 µM]"}
{"compound": "C=C(C)[C@H]1Cc2c(ccc3c2O[C@@H]2COc4cc(OC)c(OC)cc4[C@@H]2C3=O)O1", "Potency": "inactive"}
{"compound": "O=P1(NCCCl)OCCCN1CCCl", "note": "(stereo not given)", "Potency": "inactive"}
{"compound": "N#CC(C#N)=Cc1ccc(O)c(O)c1", "outcome": "inactive"}
{"compound": "COc1ccc(C(=O)c2c(C)n(CCN3CCOCC3)c3ccccc23)cc1", "activity change, negative = inhibition": "-10%"}
{"compound": "COC[C@H]1OC(=O)c2coc3c2[C@@]1(C)C1=C(C3=O)C2CCC(=O)[C@@]2(C)C[C@H]1OC(C)=O", "note": "(stereo not given in full)", "Potency": "inactive"}
{"compound": "O=C(O)C(=O)c1cn(Cc2ccccc2)c2ccc(-c3ccc(OC(F)(F)F)cc3)cc12", "Potency": "9.04 µM (active)"}
{"compound": "C[C@H]1O[C@@H](O[C@H]2[C@@H](O)C[C@H](O[C@H]3[C@@H](O)C[C@H](O[C@H]4CC[C@@]5(C)[C@H](CC[C@@H]6[C@@H]5CC[C@]5(C)[C@@H](C7=CC(=O)OC7)CC[C@]65O)C4)O[C@@H]3C)O[C@@H]2C)C[C@H](O)[C@@H]1O", "Potency": "inactive"}
{"compound": "C=C1CC[C@@]2(O)[C@H]3Cc4ccc(O)c5c4[C@@]2(CCN3CC2CC2)[C@H]1O5", "outcome": "inactive"}
